SMN2 splice enh: SMN2 splice variant enhancement. HEK293 SMN2-luciferase splicing reporter, luminescence, 30-36 h. Potency, µM (titrated, usually from 46.1 µM), usual class: activators. actives 2.8% (n = 210,000); also: nearly all actives have a fitted effect of over 55% in size
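HEK293 cells carry an SMN2 minigene-luciferase reporter in which exon 7 inclusion puts luciferase in frame. Cells were seeded at 2000 cells/well, attached for 10-12 hours, then exposed to compounds for 30-36 hours at 37C before ONE-Glo luminescence.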
ELG1 repair inh: ELG1-dependent DNA repair inhibition | HEK293T ELG1-luciferase reporter, luminescence, 16 h; DNA damage induced by 5-fluorouridine | Potency, µM (doses to about 46.1 µM), most hits filed as inhibitors | actives 2.3% (n = 330,000); also: nearly all actives have a fitted effect of over 55% in size
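Quantitative HTS, concentration-response format. 2,000 cells/well co-treated with 5-fluorouridine and compound, 16 hr in 5% CO2 at 37 °C; ONE-Glo luminescence read after 30 min.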
ELG1 genotox: induces genotoxicity in HEK293T cells with luciferase-tagged ELG1; HEK293T ELG1-luciferase reporter, luminescence, 16 h; Potency, µM (highest dose often 46 µM), actives largely listed as activators; actives 1.3% (n = 330,000); also: nearly all actives have a fitted effect of over 60% in size
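HEK293T cells expressing luciferase-tagged ELG1 were treated with compound or DMSO for 16 hr at 37°C. Luciferase activity was then read after 30 min with ONE-Glo at room temperature; rising signal flags genetic stress.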
NPC1 prom act: activators of NPC1 promoter; Huh7 NPC1 promoter luciferase reporter, 24 h; Potency, µM (top dose mostly 9.22 µM), hits mostly activators; actives 2.4% (n = 320,000); AID 485313; also: nearly all actives have a fitted effect of over 60% in size
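In 1536-well qHTS, Huh7 cells harboring an NPC1 promoter–luciferase construct received compound for 24 h; activation was quantified by luminescence following luciferase reagent addition.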
Rab9 promoter act: activators of Rab9 promoter; Huh7 Rab9 promoter-luciferase reporter, luminescence, 24 h; Potency, µM (series often up to 9.22 µM), actives largely listed as activators; actives 2.8% (n = 320,000); AID 485297; also: nearly all actives have a fitted effect of over 60% in size
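Luminescence from Amplite-detected luciferase (10 minutes, ambient) reports Rab9 promoter activation. Before that, stable Rab9-luciferase Huh7 cells (1500/well, reduced-serum OP-MEM I plus 10% FBS) were exposed to compound for 24 hours at 37C.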
FLuc counter: counter-screen for miR-21 project: firefly luciferase inhibitors or activators | actives 6.9% (n = 360,000) | purified FLuc, Km substrates, luminescence inhibition | P08659 | Potency, µM (doses to about 57.5 µM), most hits filed as inhibitors; also: nearly all actives have a fitted effect of over 55% in size
Target sequence (P08659 whole entry, looked up): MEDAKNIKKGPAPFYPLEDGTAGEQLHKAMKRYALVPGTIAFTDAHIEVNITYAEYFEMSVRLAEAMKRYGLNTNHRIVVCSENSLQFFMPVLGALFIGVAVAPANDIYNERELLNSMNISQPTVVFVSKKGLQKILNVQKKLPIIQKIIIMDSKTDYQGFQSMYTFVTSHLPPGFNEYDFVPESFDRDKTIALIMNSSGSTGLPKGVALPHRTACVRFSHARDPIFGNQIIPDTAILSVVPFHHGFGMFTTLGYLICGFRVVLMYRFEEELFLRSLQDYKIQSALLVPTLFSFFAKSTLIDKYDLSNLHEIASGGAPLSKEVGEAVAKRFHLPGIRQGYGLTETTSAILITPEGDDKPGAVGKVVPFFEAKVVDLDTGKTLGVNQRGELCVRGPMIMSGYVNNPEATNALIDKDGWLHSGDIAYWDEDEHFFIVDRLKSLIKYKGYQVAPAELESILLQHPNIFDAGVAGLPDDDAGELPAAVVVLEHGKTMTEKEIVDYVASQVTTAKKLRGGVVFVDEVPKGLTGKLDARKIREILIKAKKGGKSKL
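Purified P. pyralis luciferase (10nM final) with 10uM D-luciferin and 10uM ATP (Km levels) in 50mM Tris acetate pH 7.5, 10mM Mg acetate, 0.01% Tween-20, 0.05% BSA; qHTS 6-point titration, ~60 µM downward; luminescence read.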
ELG1 FLuc counter: luciferase inhibition in cell-free luciferin readout for ELG1 hits | actives 3% (n = 350) | shares compounds with ELG1 repair inh | Potency, µM (doses to about 46.1 µM), actives largely listed as inhibitors | cell-free firefly luciferase luminescence counter-screen, ViewLux
ELG1 Luc conf: inhibits ELG1-dependent DNA repair in HEK293T cells, confirmed | shares compounds with ELG1 repair inh | HEK293T ELG1-luciferase levels, luminescence; cells co-treated with 5-fluorouridine | Potency, µM (highest dose often 46.1 µM), hits mostly inhibitors | actives 68% (n = 670) | AID 624248; also: nearly all actives have a fitted effect of over 55% in size
ELG1-Luc MMS: inhibits ELG1-dependent repair under MMS stimulation in HEK293T cells | Potency, µM (titrated, usually from 46.1 µM), actives largely listed as inhibitors | actives 53% (n = 670) | AID 624249 | HEK293T luciferase-tagged ELG1 level, MMS stimulated | shares compounds with ELG1 repair inh; also: nearly all actives have a fitted effect of over 60% in size
ELG1 5-FU: confirmation of ELG1 repair inhibitors: viability with 5FU; shares compounds with ELG1 repair inh; cell viability with 5-FU, ELG1-dependent repair; Potency, µM (highest dose often 46.1 µM), most hits filed as cytotoxic; 670 tested, under 10 active;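 also: ELG1-luc HEK293T cells cotreated with 5-fluorouridine at 10 µM final; viability measured 16 h after compound addition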
ELG1 MMS cell: confirmation of ELG1 repair inhibitors: viability with MMS. Potency, µM (doses to about 46.1 µM), hits mostly cytotoxic. shares compounds with ELG1 repair inh. Cell viability with MMS, ELG1-dependent DNA repair. actives 33% (n = 670);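 also: ELG1-luc HEK293T cells co-treated with 10 µM MMS; viability read 16 h after compound addition; nearly all actives have a fitted effect of over 60% in size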
Cell viab unstim: affects unstimulated cell viability, ELG1 hit counter-screen. actives 8% (n = 900). Potency, µM (series often up to 45.9 µM), hits mostly cytotoxic. cell viability counter-screen, unstimulated, luminescence. shares compounds with ELG1 repair inh. AID 624252;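 also: compound exposure lasted 16 hours before reading; nearly all actives have a fitted effect of over 55% in size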
FLuc biochem: inhibits purified firefly luciferase, counter-screen for ELG1 hits; actives 10% (n = 350); Potency, µM (doses to about 57.5 µM), usual class: inhibitors; shares compounds with ELG1 repair inh; purified firefly luciferase, luminescence counter-screen
Each line names hits and unclear results; the compound was inactive in the other large screens (follow-up assays come after a bar, where shown). Hits are enriched below; roughly 9.2% of the tested compounds scored in any of these assays. Calls follow the shape of the dose curve; as a rule, active = well fitted curve in the direction sought with a large enough effect; inconclusive = small, poorly fitted or top-dose-only effect, or another doubt; inactive = no such curve, though single readings can be large; an effect the other way counts as inactive or inconclusive.

CC(C)(C)OC(=O)NCc1ccc(CNC(=O)c2nc[nH]c2C(=O)NCc2ccc(CNC(=O)OC(C)(C)C)cc2)cc1	ELG1 repair inh 2.91µM (no result: SMN2 splice enh, NPC1 prom act, Rab9 promoter act, FLuc counter) | ELG1 Luc conf 4.99µM | ELG1-Luc MMS inconclusive | ELG1 5-FU inactive | ELG1 MMS cell inactive | Cell viab unstim inconclusive
CC(C)(C)OC(=O)N1CC(O)CC1C(=O)OCC(=O)c1ccc(-c2ccccc2)cc1 (configuration not stated)	none
CCOP(=O)(OCC)C(Nc1cccc([N+](=O)[O-])c1)c1ccc(OC)cc1 (configuration not stated)	ELG1 repair inh inconclusive (no result: SMN2 splice enh)
CCNCC	none (no result: ELG1 repair inh, ELG1 genotox, NPC1 prom act, Rab9 promoter act, FLuc counter)
FC(Cl)(Cl)Cl	none (no result: ELG1 repair inh, ELG1 genotox, NPC1 prom act, Rab9 promoter act, FLuc counter)
COc1ccc(C(Nc2ccccc2)P(=O)(Oc2ccccc2)Oc2ccccc2)cc1 (configuration not stated)	ELG1 repair inh inconclusive | ELG1 FLuc counter inactive | ELG1 Luc conf 7.06µM | ELG1-Luc MMS inconclusive | ELG1 5-FU inconclusive | ELG1 MMS cell inconclusive | Cell viab unstim inconclusive | FLuc biochem inactive
COc1ccc(NC(=O)N2CCC3(CC2)CCN(C(=O)Oc2ccccc2)CC3)cc1	none (no result: ELG1 repair inh, ELG1 genotox, NPC1 prom act, Rab9 promoter act, FLuc counter)
CCC(C)C(NC(=O)CCCNC(=O)CCC(=O)OC1O[C@H]2OC3(C)CC[C@H]4[C@H](C)CCC(C1C)C24OO3)C(=O)O (some centres not stated)	ELG1 repair inh 0.58µM (no result: SMN2 splice enh) | ELG1 FLuc counter inactive | ELG1 Luc conf inconclusive | ELG1-Luc MMS inconclusive | ELG1 5-FU inactive | ELG1 MMS cell inactive | Cell viab unstim inconclusive | FLuc biochem inactive
c1ccc(P(c2ccccc2)c2ccccc2)cc1	none (no result: ELG1 repair inh, ELG1 genotox, NPC1 prom act, Rab9 promoter act, FLuc counter)
Cc1nccc2c1[nH]c1ccc(Br)cc12	none (no result: SMN2 splice enh)
CC(=O)c1c(C)n(C2CCCCC2)c2ccc(O)cc12	ELG1 repair inh inconclusive | ELG1 Luc conf 1.25µM | ELG1-Luc MMS inconclusive | ELG1 5-FU inactive | ELG1 MMS cell inactive | Cell viab unstim inconclusive
CCC(C)NC(=O)CCC(=O)OC1O[C@H]2OC3(C)CC[C@H]4[C@H](C)CCC(C1C)C24OO3 (some centres not stated)	ELG1 repair inh inconclusive (no result: SMN2 splice enh)
COc1ccc2c(c1)[nH]c1c(C)nccc12	ELG1 repair inh 2µM (no result: ELG1 genotox) | ELG1 Luc conf 2.81µM | ELG1-Luc MMS 11.2µM | ELG1 5-FU inactive | ELG1 MMS cell inconclusive | Cell viab unstim inactive
C=CC(=O)OCC(CC)CCCC (configuration not stated)	none (no result: ELG1 repair inh, ELG1 genotox, NPC1 prom act, Rab9 promoter act, FLuc counter)

Source: PubChem BioAssay
